Assay results: the supplement of paper PMC12669032

Experiments:
Assay in all cases: growth AUC relative to DMSO control (median of replicates) (fraction); higher = more growth (less inhibition), active = hit call of the paper
Conditions in all cases: 20 µM; 24 h;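 active = AUC reduced over 20% with Padj below 0.05 in at least 2 of 3 replicates; inactive = otherwise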
Coprococcus comes = tested on: Coprococcus comes
In short: (§1)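 For each compound at 20 µM (1% DMSO), gut bacterial monocultures seeded at OD600 0.05 grew anaerobically in mGAM at 37 °C in round-bottom 96-well plates. Hourly OD600 readings over 24 h gave growth curves whose minimum OD was set to 0. Area under these curves was normalised to the plate median of solvent-only wells, or to row and column medians on the industrial chemical plate. Values are medians of three biological replicates grown on separate days.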

Escherichia coli ED1a = tested on: Escherichia coli ED1a
In short: as §1

Escherichia coli IAI1 = tested on: Escherichia coli IAI1
In short: as §1

Eubacterium rectale = tested on: Eubacterium rectale
In short: as §1

[1] = tested on: Fusobacterium nucleatum subsp. animalis
In short: as §1

Lactobacillus gasseri = tested on: Lactobacillus gasseri
In short: as §1

Lactobacillus paracasei = tested on: Lactobacillus paracasei
In short: as §1

Odoribacter splanchnicus = tested on: Odoribacter splanchnicus
In short: as §1

[2] = tested on: Parabacteroides distasonis
In short: as §1

Parabacteroides merdae = tested on: Parabacteroides merdae
In short: as §1

Roseburia intestinalis = tested on: Roseburia intestinalis
In short: as §1

Streptococcus salivarius = tested on: Streptococcus salivarius
In short: as §1

Measured: growth AUC

CCCCOC(=O)[C@@H](C)Oc1ccc(Oc2ccc(C#N)cc2F)cc1
active: [2] 0.704
inactive: Coprococcus comes 1.01 | Escherichia coli ED1a 1 | Escherichia coli IAI1 0.966 | Eubacterium rectale 1.11 | [1] 1.01 | Lactobacillus gasseri 0.87 | Lactobacillus paracasei 0.939 | Odoribacter splanchnicus 1 | Parabacteroides merdae 0.971 | Roseburia intestinalis 0.997 | Streptococcus salivarius 0.954

COCC(C)N(C(=O)CCl)c1c(C)csc1C (stereo not drawn)
inactive: Coprococcus comes 1.02 | Escherichia coli ED1a 0.976 | Escherichia coli IAI1 0.993 | Eubacterium rectale 1.16 | [1] 0.825 | Lactobacillus gasseri 0.806 | Lactobacillus paracasei 1.01 | Odoribacter splanchnicus 0.822 | Parabacteroides merdae 1 | Roseburia intestinalis 0.988 | Streptococcus salivarius 0.868
active: [2] 0.683

COP(=O)(OC)SCn1c(=O)oc2cc(Cl)cnc21
inactive: Coprococcus comes 1.11 | Escherichia coli ED1a 1.01 | Escherichia coli IAI1 1 | Eubacterium rectale 0.986 | [1] 0.983 | Lactobacillus gasseri 1.08 | Lactobacillus paracasei 1.05 | Odoribacter splanchnicus 1 | [2] 1.08 | Parabacteroides merdae 1 | Roseburia intestinalis 1.06 | Streptococcus salivarius 0.978

CCCN(CCC)c1c([N+](=O)[O-])cc(C(C)C)cc1[N+](=O)[O-]
inactive: Coprococcus comes 1.06 | Escherichia coli ED1a 1.02 | Escherichia coli IAI1 0.996 | Eubacterium rectale 1.02 | [1] 1 | Lactobacillus gasseri 0.941 | Lactobacillus paracasei 1.09 | Odoribacter splanchnicus 0.989 | [2] 0.932 | Parabacteroides merdae 0.984 | Roseburia intestinalis 1.01 | Streptococcus salivarius 0.99

Nc1c([N+](=O)[O-])ccc(Oc2ccccc2)c1Cl
inactive: Coprococcus comes 0.903 | Escherichia coli ED1a 1.01 | Escherichia coli IAI1 1.01 | Eubacterium rectale 0.887 | [1] 0.947 | Lactobacillus gasseri 1.02 | Lactobacillus paracasei 0.832 | Odoribacter splanchnicus 0.935 | [2] 0.951 | Parabacteroides merdae 0.912 | Roseburia intestinalis 0.988 | Streptococcus salivarius 0.929

CC1(C)C(C=C(Cl)Cl)[C@@H]1C(=O)O[C@@H](C#N)c1ccc(F)c(Oc2ccccc2)c1 (stereo partly drawn)
inactive: Coprococcus comes 0.984 | Escherichia coli ED1a 0.956 | Escherichia coli IAI1 1 | Eubacterium rectale 1 | [1] 0.878 | Lactobacillus gasseri 0.823 | Lactobacillus paracasei 0.99 | Odoribacter splanchnicus 1.01 | [2] 1.03 | Parabacteroides merdae 0.991 | Roseburia intestinalis 0.916 | Streptococcus salivarius 1

c1cc2c3c(cccc3c1)CC2
inactive: Coprococcus comes 1 | Escherichia coli ED1a 1.01 | Escherichia coli IAI1 1.01 | Eubacterium rectale 1.05 | [1] 1.07 | Lactobacillus gasseri 1.05 | Lactobacillus paracasei 1.01 | Odoribacter splanchnicus 1.01 | [2] 1.01 | Parabacteroides merdae 0.995 | Roseburia intestinalis 0.998 | Streptococcus salivarius 1.01

N#Cc1c(Cl)c(Cl)c(Cl)c(C#N)c1Cl
inactive: Coprococcus comes 0.974 | Escherichia coli ED1a 0.967 | Escherichia coli IAI1 0.96 | Eubacterium rectale 0.714 | [1] 0.908 | Lactobacillus paracasei 0.872 | Odoribacter splanchnicus 0.927 | Parabacteroides merdae 0.823 | Roseburia intestinalis 0.939 | Streptococcus salivarius 0.88
active: Lactobacillus gasseri 0.558 | [2] 0.682

Nc1c(Cl)c(F)nc(OCC(=O)O)c1Cl
inactive: Coprococcus comes 0.99 | Escherichia coli ED1a 0.992 | Escherichia coli IAI1 1.03 | Eubacterium rectale 0.918 | [1] 0.971 | Lactobacillus gasseri 1.11 | Lactobacillus paracasei 1.16 | Odoribacter splanchnicus 1 | [2] 0.972 | Parabacteroides merdae 1.01 | Roseburia intestinalis 1 | Streptococcus salivarius 1

CCOP(=S)(OCC)Oc1ccc2c(C)c(Cl)c(=O)oc2c1
active: [2] 0.748
inactive: Coprococcus comes 1 | Escherichia coli ED1a 1.02 | Escherichia coli IAI1 1.01 | Eubacterium rectale 1.11 | [1] 1.01 | Lactobacillus gasseri 0.991 | Lactobacillus paracasei 0.998 | Odoribacter splanchnicus 1.01 | Parabacteroides merdae 0.897 | Roseburia intestinalis 1.01 | Streptococcus salivarius 1

COC(=O)C1(O)c2ccccc2-c2ccccc21
inactive: Coprococcus comes 0.939 | Escherichia coli ED1a 0.966 | Escherichia coli IAI1 1.01 | Eubacterium rectale 0.95 | [1] 0.911 | Lactobacillus gasseri 1.07 | Lactobacillus paracasei 1 | Odoribacter splanchnicus 0.988 | [2] 1.03 | Parabacteroides merdae 0.993 | Roseburia intestinalis 1 | Streptococcus salivarius 1

O=C(NC(=O)c1c(F)cccc1F)Nc1cc(Cl)c(OC(F)(F)C(F)C(F)(F)F)cc1Cl (stereo not drawn)
inactive: Coprococcus comes 0.919 | Escherichia coli ED1a 0.996 | Escherichia coli IAI1 1 | Eubacterium rectale 1.01 | [1] 1.01 | Lactobacillus gasseri 0.989 | Lactobacillus paracasei 0.976 | Odoribacter splanchnicus 0.993 | [2] 0.964 | Parabacteroides merdae 0.988 | Roseburia intestinalis 1.02 | Streptococcus salivarius 0.958

c1cc2ccc3cccc4ccc(c1)c2c34
inactive: Coprococcus comes 0.914 | Escherichia coli ED1a 0.958 | Escherichia coli IAI1 0.982 | Eubacterium rectale 1.04 | [1] 0.945 | Lactobacillus gasseri 0.993 | Lactobacillus paracasei 0.934 | Odoribacter splanchnicus 1 | Parabacteroides merdae 0.976 | Roseburia intestinalis 0.977 | Streptococcus salivarius 0.927
active: [2] 0.751

Cc1cnc2c(C(=O)O)c(Cl)ccc2c1
inactive: Coprococcus comes 0.983 | Escherichia coli ED1a 0.977 | Escherichia coli IAI1 0.987 | Eubacterium rectale 0.934 | [1] 0.952 | Lactobacillus gasseri 0.952 | Lactobacillus paracasei 1.05 | Odoribacter splanchnicus 0.968 | [2] 0.967 | Parabacteroides merdae 1.01 | Roseburia intestinalis 0.937 | Streptococcus salivarius 0.969

CCC(CC)Nc1c([N+](=O)[O-])cc(C)c(C)c1[N+](=O)[O-]
inactive: Coprococcus comes 0.982 | Escherichia coli ED1a 0.987 | Escherichia coli IAI1 0.947 | Eubacterium rectale 0.979 | [1] 0.93 | Lactobacillus gasseri 0.858 | Lactobacillus paracasei 0.935 | Odoribacter splanchnicus 1.11 | [2] 0.974 | Parabacteroides merdae 0.942 | Roseburia intestinalis 0.897 | Streptococcus salivarius 0.959

O=c1[nH]c2c(c(=O)n1C1CCCCC1)CCC2
inactive: Coprococcus comes 0.945 | Escherichia coli ED1a 0.99 | Escherichia coli IAI1 0.987 | Eubacterium rectale 0.899 | [1] 0.834 | Lactobacillus gasseri 0.923 | Lactobacillus paracasei 1.02 | Odoribacter splanchnicus 0.98 | [2] 0.999 | Parabacteroides merdae 0.973 | Roseburia intestinalis 0.982 | Streptococcus salivarius 0.998

COc1nn(CSP(=S)(OC)OC)c(=O)s1
inactive: Coprococcus comes 1.06 | Escherichia coli ED1a 1 | Escherichia coli IAI1 1 | Eubacterium rectale 1.08 | [1] 1.01 | Lactobacillus gasseri 0.987 | Lactobacillus paracasei 1.01 | Odoribacter splanchnicus 1.08 | [2] 1 | Parabacteroides merdae 1.04 | Roseburia intestinalis 1.06 | Streptococcus salivarius 0.985

CCS(=O)(=O)Oc1ccc2c(c1)C(C)(C)CO2
inactive: Coprococcus comes 1.08 | Escherichia coli ED1a 1.02 | Escherichia coli IAI1 1.02 | Eubacterium rectale 0.83 | [1] 0.966 | Lactobacillus gasseri 1.06 | Lactobacillus paracasei 1 | Odoribacter splanchnicus 1.07 | [2] 1.03 | Parabacteroides merdae 0.963 | Roseburia intestinalis 1.04 | Streptococcus salivarius 1.03

COP(=S)(OC)Oc1ccc(S(=O)(=O)N(C)C)cc1
inactive: Coprococcus comes 0.984 | Escherichia coli ED1a 1 | Escherichia coli IAI1 0.985 | Eubacterium rectale 0.998 | [1] 0.894 | Lactobacillus gasseri 0.925 | Lactobacillus paracasei 0.935 | Odoribacter splanchnicus 0.977 | [2] 1.01 | Parabacteroides merdae 0.969 | Roseburia intestinalis 0.971 | Streptococcus salivarius 1.04

CC(C)N1C(=O)N(c2ccccc2)CSC1=NC(C)(C)C
inactive: Coprococcus comes 0.943 | Escherichia coli ED1a 0.967 | Escherichia coli IAI1 1.02 | Eubacterium rectale 0.956 | [1] 0.966 | Lactobacillus gasseri 0.963 | Lactobacillus paracasei 1.03 | Odoribacter splanchnicus 1.02 | [2] 0.946 | Parabacteroides merdae 0.997 | Roseburia intestinalis 1.02 | Streptococcus salivarius 0.953

CCOP(=S)(OCC)Oc1nc(Cl)n(C(C)C)n1
inactive: Coprococcus comes 0.986 | Escherichia coli ED1a 1 | Escherichia coli IAI1 0.999 | Eubacterium rectale 0.886 | [1] 1.16 | Lactobacillus gasseri 0.952 | Lactobacillus paracasei 0.954 | Odoribacter splanchnicus 0.991 | [2] 0.917 | Parabacteroides merdae 0.974 | Roseburia intestinalis 1.02 | Streptococcus salivarius 1

CCCCC(O)(Cn1cncn1)c1ccc(Cl)cc1Cl (stereo not drawn)
inactive: Coprococcus comes 0.946 | Escherichia coli ED1a 0.987 | Escherichia coli IAI1 0.996 | [1] 1.04 | Lactobacillus gasseri 0.952 | Lactobacillus paracasei 0.936 | Odoribacter splanchnicus 0.894 | [2] 1.01 | Parabacteroides merdae 0.931 | Roseburia intestinalis 1 | Streptococcus salivarius 0.991
active: Eubacterium rectale 0.783

CCOC(=O)C(SP(=S)(OC)OC)c1ccccc1 (stereo not drawn)
active: [2] 0.746
inactive: Coprococcus comes 1.02 | Escherichia coli ED1a 0.991 | Escherichia coli IAI1 0.976 | Eubacterium rectale 0.821 | [1] 0.904 | Lactobacillus gasseri 1.05 | Lactobacillus paracasei 1.02 | Odoribacter splanchnicus 0.958 | Parabacteroides merdae 0.958 | Roseburia intestinalis 1.03 | Streptococcus salivarius 1

COCCOC(=O)C(C#N)(C(=O)c1ccccc1C(F)(F)F)c1ccc(C(C)(C)C)cc1 (stereo not drawn)
inactive: Coprococcus comes 0.971 | Escherichia coli ED1a 0.953 | Escherichia coli IAI1 0.966 | Eubacterium rectale 1.05 | [1] 1.03 | Lactobacillus gasseri 0.839 | Lactobacillus paracasei 0.908 | Odoribacter splanchnicus 1 | [2] 0.723 | Parabacteroides merdae 0.946 | Roseburia intestinalis 1.02 | Streptococcus salivarius 0.917
